The structures appear in SMILES notation. “And” between values parts separate entries of the source, which are not always exact repeats. Equal entries are not always repeated. Results filed as inconclusive are left out. Where a call stands in place of a potency, no number is given. Unmarked numbers belong to inactive results. The source made the active and inactive calls. Calls follow the shape of the dose curve; as a rule, active = well fitted cell-killing curve with a large enough effect in the repeat runs; inconclusive = weak or mixed curves, or effect the other way; inactive = flat fitted curve, though single readings scatter. Starred links: 1 amine or outer side, 2 acyl side, 3 side chain; linkers in the order of their positions; H or OH if unused. Positions of bridges follow the written chain, without caps; N, C: chain ends. Non-standard residues stand in square brackets, D forms with d. Residues, ends and D or L forms follow the SMILES beside them. Chains are numbered I, II in the order given. Actinocin(9to1) = Cc1c2oc3c(C)ccc(C(=O)[*:1])c3nc-2c(C(=O)[*:2])c(N)c1=O; NMeV = CN[C@H](C(=O)O)C(C)C; Sar = CNCC(=O)O
Potency is read from the fitted curve at half-maximal effect.

The nature of this test: qHTS assay to identify small molecule agonists of the androgen receptor (AR) signaling pathway in the presence of an antagonist - cell viability counter screen (AID 1259379). Also: nearly all actives have a fitted effect of over 25% in size. To be noted: MDA-kb2 viability, CellTiter-Fluor, 16 h; series mostly up to 92.4 µM. From the text: National Center for Advancing Translational Sciences [NCATS]
NIH Chemical Genomics Center [NCGC]
U.S. Environmental Protection Agency [EPA]
National Institutes of Environmental Health Sciences [NIEHS]
National Toxicology Program [NTP]
U.S. Food and Drug Administration [FDA]
Androgen receptor (AR) is an important member of nuclear receptor family. Its signaling plays a critical role in AR-dependent prostate cancer and other androgen related diseases. Considerable attention has been given in the past decades to develop methods to study and screen for the environmental chemicals that have the potential to interfere with metabolic homeostasis, reproduction, developmental and behavioral functions. Therefore AR binding assay for screening against androgen agonists and antagonists can be used to identify potential endocrine disruptors.
MDA-kb2 cells (from ATCC, deposited by Wilson et al.) are human breast carcinoma cells that were stably transfected with a luciferase reporter gene under control of the MMTV promoter that contains response elements for both androgen receptor (AR) and glucocorticoid receptor (GR). This particular screening for measuring luciferase reporter gene activity using MDA-kb2 cells against Tox21 10K library compounds is a confirmation study on agonist mode screening in the presence of AR-antagonist compound (Nilutamide) at 3.0uM final concentration. The cytotoxicity of the compounds was tested in parallel by measuring the cell viability using CellTiter-Fluor assay system (Promega, Madison, WI) in the same wells.
Tox21 Assay Protocol Summary:
MDA-kb2 cells (cells cultured without CO2) were dispensed at 3,000 cells/well in 4uL of culture medium into white wall/solid-bottom 1536-well plates (Corning Life Sciences, Corning, NY) using a Multidrop Combi (Thermo Fisher Scientific Inc., Waltham, MA) dispenser. The assay plates were incubated at 37C and 0% CO2 for 5hr. One uL of 3.0uM (final concentration) Nilutamide or assay buffer was added using two separate tips of Flying Reagent Dispenser (FRD, Aurora Discovery, San Diego, CA). Then 23nL of compounds dissolved in DMSO at 15 concentrations and positive controls were transferred to the assay plates using a Pintool station (Wako, San Diego, CA). The assay plates were incubated at 37C and 0% CO2 for 16 hr. After 15hr incubation at 37C, 1uL/well CellTiter-Fluor reagent (Promega Corporation) was added to each well of the assay plates using FRD. After 1hr incubation at 37C and 0% CO2, the fluorescence signal was measured using a ViewLux plate reader (PerkinElmer, Shelton, CT).
A general note: Quantitative high-throughput screening tests each substance at several concentrations.
`CCCCCCCCCCCCCCCCCl`: the activity change, negative = cytotoxicity is 1.7% [at 19 µM].
Regarding `Oc1ccc(Cl)cc1Cc1cc(Cl)ccc1O`, the Potency is 39.3 µM (active) and 27.3 µM (active) and 29.8 µM (active).
Regarding `CCC(C)(C)C(=O)O[C@H]1C[C@@H](C)C=C2C=C[C@H](C)[C@H](CC[C@@H]3C[C@@H](O)CC(=O)O3)[C@H]21`, the Potency entry is “inactive”.
As for `Nc1ccc2cc3ccccc3cc2c1`, the Potency result is “inactive”.
As to `Cc1scc2c1N(C(=O)CN1CCN(C)CC1)c1ccccc1NC2=O`, the Potency entry was “inactive”.
On to `O=S(=O)(O)c1ccc2nc(-c3ccccc3)[nH]c2c1`, for which the Potency entry was “inactive”.
With `c1ccc2c(c1)CCCC2C1=NCCN1` (stereo not given), the Potency entry was “inactive”.
Same read-out and setting: the entry for `Cc1occc(=O)c1OC(=O)C(C)C` is “inactive”; for `CCOC(=O)C(C)C(C)=O` (stereo not given) it is “inactive”; for `CCc1cc(C(C)(C)C)c(O)c(C(C)(C)C)c1` it is “inactive”.
The same measure, in the same setting: with `C[N+]1([O-])CCOCC1` the entry was “inactive”.
For `CC(C)CCOC(=O)c1ccc(N(C)C)cc1`, the Potency result was “inactive”.
For the compound `CCc1ccc(C(c2ccc(CC)cc2)C(Cl)Cl)cc1`, the Potency entry was “inactive”.
Take `Cc1cccc([N+](=O)[O-])c1C(=O)O`: the Potency entry is “inactive”.
As to `CC(C)(C)NCC(O)COc1ccccc1OCC1CCCO1` (stereo not given), the Potency entry is “inactive”.
As for `CC(=O)CC(C)=O`, the Potency result is “inactive”.
Take `NCCO`: the Potency result was “inactive”.
`Cc1ccnc2c1NC(=O)c1cccnc1N2C1CC1`: the Potency entry is “inactive”.
For `CCCCCCCCCCCC[N+](C)(C)C`, the Potency was 13.6 µM (active) and 9.69 µM (active) and 13.7 µM (active).
Take `CC1COC(=O)O1` (stereo not given): the Potency result is “inactive”.
On to `COc1ccc(Cc2cnc(N)nc2N)cc1OC`, for which the Potency result is “inactive”.
With `N[C@@H]1CONC1=O`, the Potency entry is “inactive”.
Regarding `CN1C(=O)c2ccc([N+](=O)[O-])cc2C1=O`, the Potency result was “inactive”.
On to `CC(C)C(=O)c1c(C(C)C)nn2ccccc12`, for which the Potency entry is “inactive”.
With `CCN(CC)C(=S)SSC(=S)N(CC)CC`, the Potency result was “inactive”.
Same read-out and setting: the entry for `CC(=O)OCC1=C(C(=O)O)N2C(=O)[C@@H](NC(=O)Cc3cccs3)[C@H]2SC1` is “inactive”; for `CCCCCCCCCCCCCC[P+](CCCC)(CCCC)CCCC` it is 19.2 µM (active) and 15.4 µM (active); for `CN(C)c1ccc2nc3ccc(=[N+](C)C)cc-3sc2c1` it is 3.3 µM (active) and 6.86 µM (active) and 4.22 µM (active).
Regarding `Cc1c2oc3c(C)ccc(C(=O)N[C@@H]4C(=O)N[C@H](C(C)C)C(=O)N5CCC[C@H]5C(=O)N(C)CC(=O)N(C)[C@@H](C(C)C)C(=O)O[C@@H]4C)c3nc-2c(C(=O)N[C@@H]2C(=O)N[C@H](C(C)C)C(=O)N3CCC[C@H]3C(=O)N(C)CC(=O)N(C)[C@@H](C(C)C)C(=O)O[C@@H]2C)c(N)c1=O` (I: T[dV]P[Sar][NMeV] / II: T[dV]P[Sar][NMeV]; ester I:1-I:C, II:1-II:C; linker I:N-II:N via Actinocin(9to1)), the Potency was 10.6 µM (active).
In the case of `COC(=O)c1cccc(C(=O)OC)c1`, the Potency result is “inactive”.
For the compound `CCCCC(CC)COC(=O)CC(C(=O)OCC(CC)CCCC)S(=O)(=O)O` (stereo not given), the Potency entry is “inactive”.
For `CC(=O)CC(=O)Nc1ccc2[nH]c(=O)[nH]c2c1`, the Potency entry is “inactive”.
Consider `Nc1cc(Cl)c(-c2cc(Cl)c(N)cc2Cl)cc1Cl`, for which the Potency is 54.4 µM (active) and 48.6 µM (active).
Turning to `Cc1cc(C(C)(C)C)c(O)c(C(C)(C)C)c1`, the Potency entry was “inactive”.
The same measure, in the same setting: the figure for `O=C(O[C@@H]1Cc2c(O)cc(O)cc2O[C@@H]1c1cc(O)c(O)c(O)c1)c1cc(O)c(O)c(O)c1` is 54.6 µM (active).
On to `CC(C)(C)c1cc(C(C)(C)C)c(O)c(C(C)(C)C)c1`, for which the Potency entry was “inactive”.
Consider `CC(C(O)c1ccc(O)cc1)N1CCC(Cc2ccccc2)CC1` (stereo not given), for which the Potency entry is “inactive”.
Consider `CCN(CC)CCOc1ccc(/C(=C(\Cl)c2ccccc2)c2ccccc2)cc1`, for which the Potency was 44.2 µM (active) and 29.8 µM (active).
With `COC(=O)[C@H]1[C@H]2C[C@@H]3c4[nH]c5cc(OC)ccc5c4CCN3C[C@H]2C[C@@H](OC(=O)c2cc(OC)c(OC)c(OC)c2)[C@@H]1OC`, the Potency entry is “inactive”.
For `COc1cc(C(=S)N2CCOCC2)ccc1O`, the Potency entry was “inactive”.

For the origin of these results see PubChem BioAssay (Tox21).
